Bioassay records as filed in PubChem BioAssay.
Most compounds without a hit are left out; they make up all but 12% or so of the library.
BAZ2B block: blocks human BAZ2B. Q9UIF8. AlphaScreen BAZ2B-H3K14Ac peptide displacement. Potency, µM (top dose mostly 114 µM), actives largely listed as inhibitors. hit rate 4.4% among 360,000; also: nearly all actives have a fitted effect of over 60% in size
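AlphaScreen displacement of biotin-H3(5-23)K14Ac peptide (50 nM final) from BAZ2B (50 nM final) in PBS pH 7.4, 0.01% Tween-20; complex preformed 30 min RT, then compounds (top 110 uM) 30 min RT, beads 20 min dark.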
G9a block: G9a (human) methyltransferase inhibition. Potency, µM (top dose mostly 102 µM), most hits filed as inhibitors. G9a H3K9 monomethylation, AlphaScreen, 2 h. AID 504332. hit rate 8.8% among 350,000; also: nearly all actives have a fitted effect of over 75% in size
Target sequence (Q96KQ7 913-1193 limits assumed): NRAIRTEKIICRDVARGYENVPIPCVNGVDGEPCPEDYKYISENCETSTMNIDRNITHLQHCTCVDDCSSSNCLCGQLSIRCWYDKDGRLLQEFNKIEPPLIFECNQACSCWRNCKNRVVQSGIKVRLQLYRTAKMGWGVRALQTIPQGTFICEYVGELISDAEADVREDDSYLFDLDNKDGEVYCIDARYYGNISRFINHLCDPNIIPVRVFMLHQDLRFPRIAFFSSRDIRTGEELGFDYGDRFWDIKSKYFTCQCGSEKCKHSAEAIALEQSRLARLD
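AlphaScreen read-out: biotin-H3K9 peptide (500 nM) methylation by 20 nM enzyme with 20 uM SAM, 2 h at room temperature after 15 min compound preincubation; anti-monomethyl H3K9 antibody plus donor/acceptor beads, 10 min dark.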
L3MBTL1 block: L3MBTL1 (human) inhibition; Q9Y468; AlphaScreen L3MBTL1–H3K9me1 peptide binding; Potency, µM (titrated, usually from 57.1 µM), most hits filed as inhibitors; hit rate 0.66% among 230,000; AID 485360; also: nearly all actives have a fitted effect of over 60% in size
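L3MBTL1 50 nM + b-AHA-H3(1-15)K9me1 75 nM, 30 min RT; compound added, 30 min RT; streptavidin donor/Ni-chelate acceptor beads 10 ug/mL each final, 30 min RT dark; AlphaScreen read.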
JMJD2A Tudor inh: blocks the human JMJD2A Tudor domain | O75164 | AlphaScreen JMJD2A-Tudor / H3K4me3 peptide binding | hit rate 4.4% among 390,000 | Potency, µM (titrated, usually from 114 µM), actives largely listed as inhibitors; also: nearly all actives have a fitted effect of over 50% in size
Sfp PPTase inh: inhibitors of Bacillus subtilis Sfp phosphopantetheinyl transferase | Q9F4F7 | Biochemical Sfp PPTase activity, qHTS | Potency, µM, most hits filed as inhibitors | hit rate 3.5% among 310,000 | AID 1490;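 also: the enzyme is Sfp with the accession as filed and its product quenches rhodamine fluorescence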
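After 15 min at room temperature with compound, 15 nM Sfp received 5 uM rhodamine-CoA plus 12.5 uM BHQ-2-ybbR (50 mM Hepes pH 7.6, 10 mM MgCl2). Rate came from the fluorescence difference over 30 min, ex 525/em 598 nm.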
HP1b chromo inh: HP1-beta chromodomain-methylated histone interaction inhibition | AlphaScreen HP1-beta / biotin-H3K9me3 peptide binding | P83916 | Potency, µM (doses to about 114 µM), most hits filed as inhibitors | hit rate 0.56% among 390,000; also: nearly all actives have a fitted effect of over 70% in size
Target sequence (P83916 whole entry, looked up): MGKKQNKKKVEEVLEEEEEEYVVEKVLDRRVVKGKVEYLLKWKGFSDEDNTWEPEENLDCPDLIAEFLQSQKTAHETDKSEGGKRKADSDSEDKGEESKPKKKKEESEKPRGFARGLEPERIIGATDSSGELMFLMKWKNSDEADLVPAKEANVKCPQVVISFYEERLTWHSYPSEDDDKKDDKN
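Compound inhibition of the preformed complex between 50 nM HP1-beta and 50 nM biotinylated H3K9me3 peptide was read by AlphaScreen. Buffer was PBS pH 7.4 with 0.01% Tween-20. Incubations ran 30 min at room temperature, with 10 ug/mL donor/acceptor beads.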
Numbers stand for hits; i = inactive; ? = inconclusive; nt = no result given; [ ] = remark or other dose. Calls follow the shape of the dose curve; as a rule, active = well fitted curve in the direction sought with a large enough effect; inconclusive = small, poorly fitted or top-dose-only effect, or another doubt; inactive = no such curve, though single readings can be large; an effect the other way counts as inactive or inconclusive.

SMILES	BAZ2B block	G9a block	L3MBTL1 block	JMJD2A Tudor inh	Sfp PPTase inh	HP1b chromo inh
Cc1cccc(NC(=O)CSc2nc3ccc(NC(=O)c4ccccc4)cc3s2)c1	i	i	nt	i	nt	i
O=C1CN(C(=O)COc2ccccc2F)c2ccccc2N1	i	50µM	i	i	i	i
CSCC[C@H](NC(=O)c1ccc2ccccc2c1)C(=O)N1CCC2(CC1)NCCc1[nH]cnc12	?	45µM	nt	?	i	i
Fc1ccc(CSc2nnc(-c3cccnc3)n2Cc2ccco2)cc1	i	50µM	i	i	40µM	i
Clc1ccc(-c2ncc3ccccn23)cc1	?	i	i	i	i	i
Cc1cc2c(SCC(=O)Nc3cccc(O)c3)ncnc2s1	nt	nt	nt	50.1µM	nt	i
COc1cc(OC)c2ccc(=O)oc2c1C(CCN1CCCC1)c1ccc2c(c1)OCO2 (configuration not stated)	i	i[12.7 µM]	nt	i	i	i
O=C(Nc1nnc(S(=O)(=O)N2CCOCC2)s1)c1ccccc1	i	nt	i	i	i	i
O=C(O)c1cccc(NC2=C(Cl)C(=O)c3ccccc3C2=O)c1	45µM	7.1µM	i	56µM	25µM	?
COc1ccc(CNc2ccc3c(c2)ncn3-c2ccccc2OC)cc1	40µM	?	?	28µM	i	?
COc1ccc(C(=O)NNC(=O)C(Cc2ccc(O)cc2)NC(=O)c2ccccc2NC(=O)c2ccc(OC)cc2)cc1 (configuration not stated)	i	i	i	i	22µM	i
O=C(COC(=O)COc1cccc(C(F)(F)F)c1)NC(=O)NC1CCCCC1	i	i	i	i	nt	i
Cc1ccccc1C=O	i	i[0.501 µM]	i	i	nt	i
c1ccc(-c2ccccc2OCCCN2CCCCC2)cc1	?	8.91µM	i	7.94µM	i	i
CCN1CCN(C2=C(NS(=O)(=O)c3ccc(Br)cc3)C(=O)c3ccccc3C2=O)CC1	45µM	45µM	nt	?	i	i
Cc1cccc(N2CCN(C(=O)Cn3cccc3)CC2)c1C	?	50.1µM	nt	?	i	i
CC(C)c1nnc(NC(=O)C2c3ccccc3Oc3ccccc32)s1	i	i[12.7 µM]	nt	i	i	i
CC(=O)c1ccc(N2CCN(C(=O)C3CCN(S(=O)(=O)c4cn(C)cn4)CC3)CC2)cc1	i	i[12.7 µM]	nt	i	nt	i
CN(C(=O)CSc1n[nH]c(-c2cccs2)n1)C1CCS(=O)(=O)C1 (configuration not stated)	i	50µM	i	i	nt	i
CC1CCCC(C)N1/N=C/c1ccc(N(C)C)cc1 (configuration not stated)	i	40µM	i	i	i	i
CCOc1ccccc1NC(=O)CSc1nc2cc(O)ccc2c(=O)n1-c1ccc(OC)c(OC)c1	i	i	nt	i	i	i
Cc1ccc(S(=O)(=O)NNC(=O)c2sc(=S)n(C)c2C)cc1	i	?	i	3.5µM	i	i
O=c1oc2ccccc2c2c1ccc1ccccc12	nt	nt	i	i	nt	i
CC(C)(C)NCc1cc(Cl)ccc1OCc1cccs1	i	?	i	i	i	i
CCC1CC=CC2C1C(=O)N(Cc1ccccc1)C2c1ccc2ccccc2c1 (configuration not stated)	nt	nt	nt	i	i	i
SMILES	BAZ2B block	G9a block	L3MBTL1 block	JMJD2A Tudor inh	Sfp PPTase inh	HP1b chromo inh
Nc1ccccc1Nc1cc(-c2ccccc2)[nH]n1	40µM	40µM	i	50µM	i	?
CC1(c2ccc(Cl)cc2Cl)NC(=O)N(CC(=O)Nc2ccc3[nH]c(=O)[nH]c3c2)C1=O (configuration not stated)	i	i[0.501 µM]	i	i	nt	i
C/C(=N/NC(=O)c1cc(O)c(O)c(O)c1)c1ccc([N+](=O)[O-])cc1	40µM	7.1µM	18µM	45µM	3.2µM	?
Cc1sc2nc(CN3CCOCC3)nc(N3CCOCC3)c2c1C	50µM	3.5µM	nt	?	?	?
C=CCOc1ccccc1CNc1cccc(F)c1	i	i	i	i	i	i
O=C(CSc1nnnn1-c1ccccc1)NC1CCCc2ccccc21 (configuration not stated)	i	35.5µM	i	i	i	i
COC(=O)CC1C(=O)NCCN1C(=S)Nc1ccccc1 (configuration not stated)	i	i	i	i	i	i
Cc1cccc(NS(=O)(=O)c2cccc(C(=O)NCC(c3ccco3)N(C)C)c2)c1 (configuration not stated)	i	i	i	i	nt	i
COc1cc(OC)c2c(-c3ccccc3)cc(=O)oc2c1C(CCN1CCOCC1)c1ccc(N(C)C)cc1 (configuration not stated)	nt	14µM	?	14µM	i	18µM
c1ccc(OCc2nn3c(Cn4nnc5ccccc54)nnc3s2)cc1	i	2.8µM	i[11.4 µM]	?	13µM	?
CC(=O)C1=C(O)C(=O)N(c2ccc(S(=O)(=O)Nc3nccs3)cc2)C1c1ccc(F)cc1 (configuration not stated)	i	56µM	i	i	i	i
O=c1c2ccccc2cnn1Cc1n[nH]c(=S)n1-c1ccc(F)c(Cl)c1	i	3.16µM	i	7.94µM	i	i
CNC(=O)c1[nH]cnc1C(=O)N[C@@H](C)C(=O)OCc1ccccc1	50µM	i[12.7 µM]	nt	i	i	i
CC1Sc2ccc(S(=O)(=O)CCC(=O)N3CCc4ccccc43)cc2NC1=O (configuration not stated)	i	i	nt	25µM	i	i
COc1ccc(-c2n[nH]c(=S)n2-c2ccccc2C)cc1OC	i	7.94µM	i	11.2µM	i	i
CCOC(=O)c1c(-c2cccs2)csc1NC(=O)CN1CCOCC1	i	i	i	i	i	i
O=C(NCc1cccnc1)C1CCN(Cc2cc3ccccc3n2Cc2ccccc2)CC1	?	i	nt	?	nt	i
Cc1cc(SCC(=O)Nc2cccnc2Cl)nc2ccccc12	i	i	i	i	i	i
Cc1ccc(-c2n[nH]c(=S)n2/N=C/c2ccncc2)cc1	i	1.6µM	nt	?	i	i
COC(=O)CN(c1ccc(OC)cc1OC)S(=O)(=O)c1ccccc1[N+](=O)[O-]	i	11.2µM	i	i	?	i
COc1ccc(OC)c(/C=C(/C#N)c2nc(-c3ccc(-c4ccccc4)cc3)cs2)c1	i	i	nt	i	nt	i
Cc1sc(-n2cccc2)c(C(=O)O)c1C	50µM	i	i	i	i	i
CCCCC[C@H](O)/C=C/C1C(=O)C=C[C@H]1C/C=C\CCCC(=O)OC (some centres not stated)	nt	nt	nt	i	nt	i
COc1cc(/C=C2\C(=O)ON=C2c2ccccc2)cc(Cl)c1O	45µM	35µM	i	22µM	i	45µM
